Assay outcomes as filed in PubChem BioAssay.
Sampled rows, rich in hits. Any-hit rate of the full collection: about 13%.
Pf growth 48h: inhibits P. falciparum growth in the first generation, 48 h | P. falciparum luciferase growth in erythrocytes, 48 h | Potency, µM (highest dose often 28.7 µM), inactives show at the top dose activity change, negative = inhibition, actives largely listed as inhibitors | 310,000 compounds, 5.9% hits | AID 504832; further: potency means the concentration at half of the fitted maximal effect
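Luminescence readout; reporter = integrated firefly luciferase in P. falciparum. RBC culture at 2% hematocrit, 0.1% parasitemia final, 37 C/5% CO2; decreased signal taken as growth inhibition.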
HCV inh: inhibitors of hepatitis C virus infection; AID 651820; 340,000 compounds, 3.4% hits; Huh7.5.1 HCVcc-Cre infection, luciferase reporter, 44 h; Potency, µM (titrated, usually from 41.8 µM), without a hit: at the highest dose activity change, negative = inhibition, most hits filed as inhibitors; further: potency means the concentration at half of the fitted maximal effect
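Infectious HCV cell culture screen: compound-treated cells (1,000/well, pre-plated 4 h) are infected with HCVcc-Cre at roughly 0.5 moi and grown 44 h. Infection is quantified by luciferase signal after 15 min substrate incubation at room temperature.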
HCMV inh: human cytomegalovirus inhibition. HFF cells, HCMV-luciferase reporter, 72 h; stronger effect = lower value. 410,000 compounds, 4.5% hits. AID 1259415. activity change, negative = inhibition, % at 57.5 µM; in the data active means activity change below about -60%; inconclusive means no clear call, values can overlap the other calls; inactive means above about -39%
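After 16 h attachment at 37C, HFF cells received test compound and HCMV-luciferase (1 PFU/cell); reporter luminescence read 72 h later, data normalized against buffer-only and known inhibitor Salinomycin.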
Pf growth 96h: inhibits malaria parasite growth, 96 h | P. falciparum luciferase reporter growth, 96 h | Potency, µM (series often up to 28.7 µM), inactives show at the highest dose activity change, negative = inhibition, actives largely listed as inhibitors | 320,000 compounds, 6.9% hits; further: potency means the concentration at half of the fitted maximal effect
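Delayed-death screen, second-generation endpoint: infected erythrocytes, 2% hematocrit, 0.05% parasitemia final; 96 hours at 37 C, 5% CO2; luciferase detection reagent; luminescence decrease equals reduced growth.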
* marks the source's active call; other numbers are inactive results; u = inconclusive; x = not tested or not shown; ! = repeats disagree. Unless noted, the call rests on the fitted dose curve; in most records, active means well fitted inhibition curve with a large enough effect; inconclusive means small, poorly fitted or top-dose-only effect, or another doubt; inactive means no such curve, though single readings can be large or run the other way. On the % scale 0 is the no-effect control and ±100 the full control effect.

SMILES	Pf growth 48h	HCV inh	HCMV inh	Pf growth 96h
CCOC(=O)N1CCN(C(=O)c2cc(-c3ccc(OCC)cc3)nc3ccccc23)CC1	26.8%	u	120.4	3.7µM*
CC(C)NC(=O)Cn1cc(C(=O)c2ccccc2)c2ccccc21	20.1%	-6.5%	96.0	74.7%
O=C(O)CSc1nc2sc3c(c2c(=O)n1-c1ccccc1)CCC3	4.5%	-4.9%	-24.5	2.5%
COc1ccc([N+](=O)[O-])cc1NC(=O)c1cccs1	-24.0%	11.2µM*	u	-9.7%
COc1ccc(Br)cc1C1C(C(=O)Nc2ccc(C)cc2C)=C(C)Nc2ncnn21 (centres undefined)	x	x	0.5	x
O=C(Cn1cccc1C(=O)c1ccccc1)NCCC1=CCCCC1	-12.5%	-2.1%	-64.3*	0.0%
COc1cccc(OCc2nc3ccccc3n2C)c1	x	x	66.2	x
CC(C)N1CCC(C)(C(=O)Nc2ccccc2Oc2ccccc2)C1 (centres undefined)	x	x	27.5	x
Cc1ccc2c(c1)C1CN(C)CCC1N2S(=O)(=O)c1ccc(C#N)cc1 (centres undefined)	u	14.3%	47.1	u
CCCCCn1c2c(c(=N)c3ccccc31)CCC2	0.657µM*	u	-96.4*	u
Cc1sc2ncnc(N3CCN(Cc4ccccc4)CC3)c2c1-c1ccc(F)cc1	13.1µM*	u	-10.4	13.1µM*
CC(=O)Nc1ccccc1NC(=O)C/C(C)=N/NC(=O)c1ccncc1	16.2%	24.3%	-88.6*	-3.6%
COc1ccc2[nH]cc(C(=O)CCl)c2c1	6.9%	u	-99.6*	-5.0%
CCOC(=O)N1CCN(C(=O)c2ccc3c(c2)ncn3C2CCCC2)CC1	-12.9%	21.6%	-61.9*	10.6%
CCCOC(=O)c1ccc(NC(=O)c2cc(OC)c(OC)c(OC)c2Br)cc1	-16.1%	7.08µM*	25.5	11.3%
CCOC(=O)c1ccc(NC(=S)NC2CCCC2)cc1	19.3%	-20.0%	u	u
Cc1ccc(S(=O)(=O)NC(=O)NC2CCCCCCC2)cc1	4.4%	x	x	-14.0%
Cc1ccc(CSc2nc3ccc(NC(=O)C(C)C)cc3s2)cc1	x	x	-13.1	x
CN1CCN(C2=Cc3ccccc3Sc3cc(F)c(Cl)cc32)CC1	5.22µM*	12.6µM*	-0.3	u
O=S(=O)(N/N=C/c1ccccc1OCc1ccc(Cl)cc1)c1ccccc1	-12.2%	u	-83.4*	u
CCOc1ccc2nc(N/C(N)=N/S(C)(=O)=O)nc(C)c2c1	42.7%	5.2%	8.1	87.0%
O=C(CN1CCN(S(=O)(=O)c2ccc(Br)cc2)CC1)N/N=C/c1ccc(Cl)c([N+](=O)[O-])c1	-12.7%	11.2µM*	-24.8	-3.4%
O=C(NC(=S)Nc1ccc(N2CCN(C(=O)c3ccccc3)CC2)cc1)c1cccs1	u	31.6µM*	-63.6*	-13.1%
COc1ccccc1CN(C)CC(=O)Nc1ccccc1-c1ccccc1	u	u	-21.0	u
CCOc1ccccc1NC(=O)NCc1ccc2c(c1)OCO2	7.9%	u	-3.3	u
SMILES	Pf growth 48h	HCV inh	HCMV inh	Pf growth 96h
CCOc1cc(/C=C/C(=O)NCCc2ccc(S(N)(=O)=O)cc2)ccc1OCC(C)C	u	u	-34.0	0.657µM*
Cc1cc(C)c(OCCCCCn2ccnc2)c(C)c1	13.1µM*	6.6%	-14.7	320.9%
Cc1ccc(Cn2cc(S(=O)(=O)c3ccccc3)c(=O)c3cc(F)c(N4CCOCC4)cc32)cc1	x	x	-17.7	x
N#Cc1cc(Oc2ccc3ccccc3c2)c(-n2nnc3ccccc32)cc1C#N	x	-29.9%	-65.2*	u
CC1(C)CC(C)(O)N(Cc2ccccc2)C(=S)N1 (centres undefined)	1.3%	1.9%	-1.9	u
C[C@@H](C(=O)Nc1nc(-c2ccccn2)cs1)N1C(=O)C2CCCCC2C1=O (some centres undefined)	x	-9.6%	10.5	11.7µM*
CC(=O)Nc1ccc(NC(=O)C/C(C)=N/NC(N)=S)cc1	u	-0.3%	-2.8	1.85µM*
C[C@H](CO)N1C[C@H](C)[C@@H](CN(C)C(=O)Nc2ccc(-c3cccs3)cc2)OCc2cn(nn2)CCCC1=O	x	x	-7.4	x
COC(=O)[C@H](NC(=O)c1cc(-c2ccccc2)sc1N)C(C)C	x	x	13.3	x
CC(=O)c1ccc(NC(=O)c2nc(-c3ccccc3)n(-c3ccccc3Cl)n2)cc1	x	x	-21.0	x
CCC(C)n1c(=O)c2sccc2n2c(CCCC(=O)Nc3ccc(F)cc3)nnc12 (centres undefined)	x	x	-64.7*	x
CS(=O)(=O)N(CC(=O)NCCSCc1ccccc1)c1ccccc1Br	8.3%	-0.1%	52.9	7.38µM*
Cc1ncc(N=Nc2ccccc2)c(-c2ccccc2)n1	u	10µM*	-3.7	10.7%
CN(C)S(=O)(=O)N1CCC(Oc2ccc(C(=O)NC3Cc4ccccc4C3)cc2)CC1	u	3.55µM*	-81.5*	u
CC(C)Cn1c(SCC(=O)N2CCc3ccccc3C2)nc(O)cc1=O	x	14.7%	7.4	x
CC(C)CC(=O)NC(c1ccccc1Cl)c1c(O)ccc2ccccc12 (centres undefined)	u	u	-30.3	-97.7%
COc1cc(NC(=O)c2cc(S(=O)(=O)N3CCC(C)CC3)cn2C)cc(OC)c1OC	x	x	-102.3*	x
COC(=O)[C@]1(Cc2ccccc2)N[C@H](CN(C)C(=O)Nc2ccc(C(F)(F)F)cc2)[C@@H]2C(=O)N(Cc3ccccc3)C(=O)[C@@H]21	x	12.6µM*	-11.4	x
Cc1ccc(/C=C/C(=O)Nc2ccc(Cl)cc2Cl)cc1	x	x	-15.9	x
COc1ccc(S(=O)(=O)N(CC(=O)NCc2ccc(C)cc2)c2ccc(Cl)cc2)cc1	x	x	-31.1	x
COc1cccc(-c2nn(C)c3sc(C(=O)Nc4ccc5c(c4)OCCO5)cc23)c1	u	3.16µM*	x	27.5%
Cc1ccc(-c2csc(NC(=O)COc3ccc(N(C)S(=O)(=O)c4ccc(C)cc4)cc3)n2)cc1	u	7.94µM*	u	u
COc1ccc(C2CC(c3cccs3)=NN2C(=O)CSc2nc(=O)n3ccccc3n2)cc1 (centres undefined)	13.1µM*	u	-36.0	8.28µM*
COCCn1c(=N)c(C(=O)NCC2CCCO2)cc2c(=O)n3ccccc3nc21 (centres undefined)	x	x	-17.5	x
COCCCNC(=O)CCCn1c(SCC(=O)c2ccc(Br)cc2)nc2c(sc3ccccc32)c1=O	x	x	0.3	x
SMILES	Pf growth 48h	HCV inh	HCMV inh	Pf growth 96h
CCC(C)NC(=O)Cn1c(=O)n(CC2CCC(C(=O)NC)CC2)c(=O)c2sccc21 (centres undefined)	x	x	8.8	x
FC(F)(F)c1nnc(-c2ccccc2)nc1Sc1ccc(Cl)cc1	u	u	83.8	-0.8%
COc1cc(/C=C2/SC(N)=NC2=O)ccc1Oc1ccc([N+](=O)[O-])cc1[N+](=O)[O-]	13.2%	9.9%	-69.8*	25.2%
O=C(CC1Nc2c3ccccc3nc(=S)n2C1=O)NC1CCCCC1 (centres undefined)	u	x	-63.9*	u
CCC(CO)n1c(=S)[nH]c2cc(OC)c(OC)cc2c1=O (centres undefined)	8.5%	-0.5%	u	65.2%
CC(C)n1ncc2c(C(=O)Nc3ccc(S(N)(=O)=O)cc3)cc(C3CC3)nc21	u	-25.5%	46.5	u
C[C@H](NC(=O)c1nc[nH]c1C(=O)N[C@@H](CCCCNC(=O)OC(C)(C)C)C(=O)OC(C)(C)C)C(=O)OC(C)(C)C	9.28µM*	u	9.5	13.1µM*
Cc1ccccc1Nc1nc(N)nc(COC(=O)CCNS(=O)(=O)c2ccccc2)n1	11.7µM*	0.0%	-8.0	u
